AmpC detergent: inhibitors of E. coli AmpC beta-lactamase with detergent. P00811. 370,000 compounds, 0.041% hits. AmpC hydrolysis of nitrocefin, absorbance 480 nm, 0.01% Triton. Potency, µM (top dose mostly 114 µM), inactives show at the highest dose activity change, negative = inhibition, actives largely listed as inhibitors;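 also: 0% = no-compound wells and -100% = no-enzyme wells; nearly all actives have a fitted effect of over 25% in size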
Target sequence (P00811 whole entry, looked up): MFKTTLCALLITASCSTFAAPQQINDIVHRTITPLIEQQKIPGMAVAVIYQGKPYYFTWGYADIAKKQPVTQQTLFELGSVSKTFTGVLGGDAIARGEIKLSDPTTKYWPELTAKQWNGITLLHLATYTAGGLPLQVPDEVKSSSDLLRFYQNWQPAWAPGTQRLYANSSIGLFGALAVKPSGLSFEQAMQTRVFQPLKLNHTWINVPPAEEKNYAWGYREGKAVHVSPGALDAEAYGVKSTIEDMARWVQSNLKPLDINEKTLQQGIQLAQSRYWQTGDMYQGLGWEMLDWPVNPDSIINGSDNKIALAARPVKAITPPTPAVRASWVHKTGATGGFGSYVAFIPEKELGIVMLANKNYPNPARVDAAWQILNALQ
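20 mM phosphate pH 7.0 + 0.01% (detergent screen) or 0.0001% Triton X-100; 5.3 nM AmpC reagent; cpd preinc 15 min RT; nitrocefin (800 uM stock) to start; A480 q20 s × 4 min; Activity was normalised to no-enzyme and no-compound control wells.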
AMA1-RON2 inh: AMA1-RON2 (P. falciparum) interaction inhibition; AlphaScreen AMA1-biotinylated RON2 peptide binding; Potency, µM (titrated, usually from 58.2 µM), without a hit: at the top dose activity change, negative = inhibition, most hits filed as inhibitors; 360,000 compounds, 0.2% hits; AID 720542;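 also: 0% = vehicle wells and -100% = peptide control; nearly all actives have a fitted effect of over 45% in size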
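AMA1 (3D7) with his tag at 25 nM final met compounds first, then biotinylated RON2 peptide at 25 nM; detection used donor plus acceptor beads, 10 µg/mL apiece, read by AlphaScreen after 30 min at room temperature.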
Marburg entry inh: blocks Marburg virus binding to or entry into cells. Marburg virus pseudotyped entry inhibition, cell reporter. Potency, µM (highest dose often 37.8 µM), for the others: at the highest dose activity change, negative = inhibition, actives largely listed as inhibitors. 300,000 compounds, 1.8% hits; calls by dose curve; tested in HEK293 cells
Lassa entry inh: Lassa virus entry inhibition | 300,000 compounds, 1.2% hits | Lassa virus pseudotype entry inhibition, cell reporter | Potency, µM (highest dose often 37.9 µM), for the others: at the highest dose activity change, negative = inhibition, most hits filed as inhibitors; calls by dose curve; tested in HEK293 cells; also: nearly all actives have a fitted effect of over 50% in size
AmpC inh no detg: AmpC beta-lactamase inhibition without detergent; AmpC nitrocefin hydrolysis, absorbance 480 nm, 0.0001% Triton; Potency, µM (doses to about 57.1 µM), for inactives: at the top dose activity change, negative = inhibition, most hits filed as inhibitors; 330,000 compounds, 0.52% hits; AID 485341;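 also: plate controls were no compound for no effect and no enzyme for full effect; nearly all actives have a fitted effect of over 20% in size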
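20 mM phosphate pH 7.0 + 0.01% (detergent screen) or 0.0001% Triton X-100; 5.3 nM AmpC reagent; cpd preinc 15 min RT; nitrocefin (800 uM stock) to start; A480 q20 s × 4 min; Activity was normalised to no-enzyme and no-compound control wells.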
* = called active by the depositor; [ ] = dose if it differs, or a comment. Most compounds without a hit are left out; they make up all but 2.3% or so of the library. Unless noted, calls follow the shape of the dose curve; as a rule, active = well fitted curve in the direction sought with a large enough effect; inconclusive = small, poorly fitted or top-dose-only effect, or another doubt; inactive = no such curve, though single readings can be large; an effect the other way counts as inactive or inconclusive. Unless noted, % is scaled to controls: 0 for no effect and ±100 for the full control effect; potency is read from the fitted curve at half-maximal effect.

Results for COc1cccc2cc(C(=O)CS(=O)(=O)c3ccc(C(C)(C)C)cc3)c(=O)oc12 ?
AmpC detergent: -1%; AMA1-RON2 inh: -6%; AmpC inh no detg: 18µM*

What do the screens show for `C[C@H]1CC[C@@H]2[C@@H](C)[C@H]3[C@H](C[C@H]4[C@@H]5CC=C6C[C@@H](O[C@@H]7O[C@H](CO)[C@H](O)[C@H](O[C@@H]8O[C@H](CO)[C@@H](O)[C@H](O)[C@H]8O)[C@H]7O[C@@H]7O[C@@H](C)[C@H](O)[C@@H](O)[C@H]7O)CC[C@]6(C)[C@H]5CC[C@]34C)N2C1`?
AmpC detergent: -7%; AMA1-RON2 inh: 12%; Marburg entry inh: inconclusive; Lassa entry inh: inconclusive; AmpC inh no detg: 221%

Results for CN1\C(=C/C=C/C=C/C=[N+](C)C)C(C)(C)c2ccccc21 ?
AmpC detergent: 4%; AMA1-RON2 inh: 22µM*; Marburg entry inh: inconclusive; Lassa entry inh: inconclusive; AmpC inh no detg: -42%

How did CCOC(=O)c1sc(N(Cc2ccccc2)C(=O)COC(=O)c2ccccc2O)nc1C do in these assays?
AmpC detergent: 1%; AMA1-RON2 inh: 9%; Marburg entry inh: inconclusive; Lassa entry inh: -24%; AmpC inh no detg: -23%

Results for O=C(CCCCCNC(=S)Nc1ccccc1)C[N+](=O)[O-] ?
AmpC detergent: -3%; AMA1-RON2 inh: 4%; AmpC inh no detg: -38%

Results for CCCCN(C(=O)c1cccc2c(=O)c(C)c(-c3ccccc3)oc12)c1ccccc1 ?
AmpC detergent: inconclusive; AMA1-RON2 inh: -2%; Marburg entry inh: inconclusive; Lassa entry inh: 12µM*; AmpC inh no detg: 10%

How did CCN(CC)S(=O)(=O)c1ccc(N2CCN(CCOc3ccc(OC)cc3)CC2)nc1 do in these assays?
AmpC detergent: 2%; AMA1-RON2 inh: -14%; Marburg entry inh: 11µM*; Lassa entry inh: -20%[46.1 µM]; AmpC inh no detg: 122%

How did COc1ccc(NC(=O)C[C@H]2C(=O)N(CCc3ccccc3)C[C@@H]2Cc2ccccc2)cc1 do in these assays?
AMA1-RON2 inh: -6%; Lassa entry inh: 16µM*

What do the screens show for `Nc1nonc1-n1nnc(C(=O)N/N=C/c2cc(Br)cs2)c1-c1ccccc1`?
AmpC detergent: -2%; AMA1-RON2 inh: 37%; Marburg entry inh: 5.6µM*; Lassa entry inh: -19%[46.1 µM]; AmpC inh no detg: -46%

What do the screens show for `Nc1nc(-c2ccc(NC(=O)c3ccco3)cc2)cs1`?
AmpC detergent: 2%; AMA1-RON2 inh: -10%; Marburg entry inh: 5µM*; Lassa entry inh: inconclusive; AmpC inh no detg: -33%

What do the screens show for `C[C@]12CC[C@@H]3c4ccc(OC(=O)N(CCCl)CCCl)cc4CC[C@H]3[C@@H]1CC[C@@H]2O`?
Marburg entry inh: inconclusive; Lassa entry inh: 5%

How did CCCc1c(C)[nH]c2ccc(C(=O)O)cc2c1=S do in these assays?
AmpC detergent: 40µM*; AMA1-RON2 inh: -17%; AmpC inh no detg: -33%

How did Cn1ccc2cc3c(cc21)CCN3C(=O)Nc1cccnc1 do in these assays?
AmpC detergent: inconclusive; AMA1-RON2 inh: -1%; Marburg entry inh: inconclusive; Lassa entry inh: inconclusive; AmpC inh no detg: 27%

Results for CCC(C(=O)NCCc1ccc(Cl)cc1)n1ccc2cc(S(=O)(=O)N3CCCCC3)ccc21 (stereo not given) ?
AmpC detergent: 0%; Lassa entry inh: -21%[46.1 µM]

What do the screens show for `CCc1ccc(OCC(=O)Nc2ccc(Cl)c(-c3nc4ncccc4o3)c2)cc1`?
AmpC detergent: 17%; Lassa entry inh: -2%[46.1 µM]

What do the screens show for `COc1ccccc1NS(=O)(=O)c1cc(NC(=O)c2ccc(=O)[nH]c2)ccc1N1CCOCC1`?
AmpC detergent: 1%; AMA1-RON2 inh: -5%[2.32 µM]; Marburg entry inh: inconclusive; Lassa entry inh: 12%; AmpC inh no detg: 14µM*

How did COc1ccc(S(=O)(=O)NCC(c2ccco2)N2CCN(c3ccccc3F)CC2)cc1C (stereo not given) do in these assays?
AmpC detergent: 4%; Lassa entry inh: inconclusive
